This passage reports Potency and activity change, negative = growth inhibition results from PubChem BioAssay AID686979 (National Center for Advancing Translational Sciences (NCATS), 2013).

SMILES strings stand for the structures. Among all 420,000 compounds or so, about 50,000 (12%) were called active. Not shown: some 26% with an inconclusive outcome. Calls follow the shape of the dose curve; as a rule, active = well fitted inhibition curve with a large enough effect; inconclusive = small, poorly fitted or top-dose-only effect; inactive = flat fitted curve, though single readings scatter. The list comes from a sample in which actives are over-represented; it also holds similar structures and randomly drawn compounds. Entries that show only a call come without a potency. Where a SMILES comes first, the peptide text is derived from it. [ ]: non-standard residue; d: D form. The star is where a group is joined. ξ: configuration not given here. Cbz = O=C(OCc1ccccc1)*; ξL = CC(C)CC(N)C(=O)O; ξP = O=C(O)C1CCCN1
Potency is read from the fitted curve at half-maximal effect.

The assay can be described thus: qHTS for Inhibitors of human tyrosyl-DNA phosphodiesterase 1 (TDP1): qHTS in cells in presence of CPT. Also: nearly all actives have a fitted effect of over 55% in size. The note with it: chicken DT40 Tdp1-/-;hTDP1 cells + 20 nM CPT, ATP luminescence, 48 h; series mostly up to 46.2 µM. In outline: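 Chicken DT40 Tdp1-/- cells complemented with human TDP1, 400 cells/well, exposed to compounds plus 20 nM camptothecin for at least 48 h at 37 C; viability read as ATP content by CellTiter-Glo luminescence.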
Background: qHTS replaces the single test concentration by a dilution series.
Consider `CCOc1ccc(CCNC(=O)Nc2ccccc2)cc1OCC`, for which the Potency result is “inactive”.

In the case of `CC1CCCCC12NC(=O)N(CC(=O)OCC(=O)NCc1ccc(F)cc1)C2=O` (stereo not drawn), the Potency result is “inactive”.

In the case of `Cc1ccc(-c2nc3c(cnn3-c3ccccc3)c(=O)o2)cc1`, the Potency entry is “inactive”.

Take `CC1(C(=O)NS(=O)(=O)c2ccccc2Cl)CCN1C(=O)c1cccc(F)c1` (stereo not drawn): the Potency result was “inactive”.

Consider `COc1ccc2[nH]cc(CCN3C(=O)c4ccc(C(=O)O)cc4C3=O)c2c1`, for which the Potency result is “inactive”.

As for `COc1ccc(F)cc1S(=O)(=O)NCC(c1ccc2c(c1)OCO2)N1CCN(C)CC1` (stereo not drawn), the Potency entry is “inactive”.

In the case of `COc1ccc(-c2noc(CSc3nnc(-c4ccccc4)n3-c3ccc(F)cc3)n2)c(OC)c1`, the Potency is 11.6 µM (active).

On to `COc1cc(SC#N)ccc1N=Cc1c(C)[nH]n(-c2ccc(C)cc2)c1=O`, for which the Potency is 2.59 µM (active).

As to `COc1cc(N)c(Cl)cc1C(=O)OCC(=O)c1ccc2c(c1)NC(=O)CO2`, the Potency entry is “inactive”.

Take `O=C(Nc1c(Br)cc2c(c1Br)Cc1ccccc1-2)C(F)(F)F`: the Potency result is “inactive”.

On to `COc1ccc(OC)c(/C(C)=N\NC(=O)c2cc3cc(Cl)ccc3n2C)c1`, for which the Potency is 5.8 µM (active).

`Cc1cccc(S(=O)(=O)c2cn(Cc3ccccc3)c3cc(N4CCOCC4)c(F)cc3c2=O)c1`: the Potency was 6.51 µM (active).

Turning to `COc1ccc(C2CC(=O)Oc3ccc(C(C)(C)C)cc32)cc1` (stereo not drawn), the Potency entry is “inactive”.

In the case of `CCN(CC)CCCNC(=O)c1cn(C)c2ccc(S(=O)(=O)N(C)C3CCCCC3)cc2c1=O`, the Potency entry is “inactive”.

Take `CCCCc1ccc(NC(=S)NCCCN2CCOCC2)cc1`: the Potency result was “inactive”.

With `CCCCn1c(N)c(N(CCC(C)C)C(=O)c2ccc([N+](=O)[O-])o2)c(=O)[nH]c1=O`, the Potency entry was “inactive”.

Regarding `Cc1ccc2nc(-c3ccc(O)cc3)c(Nc3ccc4c(c3)OCO4)n2c1`, the Potency was 23.1 µM (active).

On to `O=C(COC(=O)c1cccnc1Cl)NC(=O)NC1CCCCC1`, for which the Potency entry was “inactive”.

Turning to `O=C(N[C@@H](Cc1c[nH]c2ccccc12)C(=O)O)OCC1c2ccccc2-c2ccccc21`, the Potency result was “inactive”.

`COc1ccc(CNC(=O)CN2CCC(n3nnc4cc(F)ccc43)CC2)cc1`: the Potency result is “inactive”.

Take `Cc1ccc(Nc2nc(CSc3nnnn3-c3ccccc3)cc(=O)[nH]2)cc1`: the Potency was 23.1 µM (active).

As for `CN(C(=O)CCN1C(=O)/C(=C/c2ccccc2F)SC1=S)C1CCS(=O)(=O)C1` (stereo not drawn), the Potency result is “inactive”.

On to `CCC(=C/c1sc2ccc3ccccc3c2[n+]1C)/C=C1\Sc2ccc3ccccc3c2N1C`, for which the Potency was 0.231 µM (active).

For `Cc1cc(C)c(S(=O)(=O)c2ccc(F)cc2C)c(=O)[nH]1`, the Potency entry is “inactive”.

As to `CCCCC/C=C\CC1OC1CCCCCCCC(=O)O` (stereo not drawn), the activity change, negative = growth inhibition is 0.0245% [at 0.628 µM] (inactive).

With `COc1ccc(C23NCCN2C(=O)c2ccccc23)cc1` (stereo not drawn), the Potency entry was “inactive”.

With `O=S(=O)(c1ccccc1)c1nc(-c2ccc(Cl)cc2Cl)oc1N1CCCCC1`, the Potency was 14.6 µM (active).

Consider `Cc1cc(=O)n(CC(=O)Nc2cccc([N+](=O)[O-])c2)c(-n2nc(C)cc2C)n1`, for which the Potency was 20.6 µM (active).

In the case of `COC(=O)c1c(C)oc2ccc(N(C(=O)Oc3ccccc3)S(=O)(=O)c3ccccc3)cc12`, the Potency is 20.6 µM (active).

Take `O=C(O)CCn1c(Cc2ccccc2)nc2ccccc21`: the Potency result is “inactive”.

For the compound `COc1ccc(NC(=O)CC2COc3ccccc3O2)c(OC)c1` (stereo not drawn), the Potency entry is “inactive”.

With `O=C(O)CCCCCCCCCC[n+]1ccccc1`, the Potency result is “inactive”.

Take `O=C(COC(=O)c1c(Cl)cccc1Cl)Nc1cccc(S(=O)(=O)NC2=NCCCCC2)c1`: the Potency entry was “inactive”.

On to `Cc1ccc(NS(=O)(=O)c2ccc(-c3ccc(=O)[nH]n3)o2)c(C)c1`, for which the Potency result is “inactive”.

As for `O=C(Nc1sc2c(c1-c1nc3ccccc3[nH]1)CCCC2)C1CC1`, the Potency entry was “inactive”.

Consider `Cc1ccc2c(C)c(C(=O)N(C)Cc3ccncn3)oc2c1C`, for which the Potency result was “inactive”.

For the compound `CN(C(=O)CN1C(=O)S/C(=C\c2ccccc2F)C1=O)C1CCS(=O)(=O)C1` (stereo not drawn), the Potency entry was “inactive”.

For `O=C(CCC(=O)c1ccccc1)NCc1cccc(C(F)(F)F)c1`, the Potency entry was “inactive”.

Regarding `Cc1nc(N)nc(Cl)c1CCC1OCCO1`, the Potency entry is “inactive”.

Take `O=C(/C(=C/c1cccc(Cl)c1)c1nc2ccccc2[nH]1)c1ccccc1`: the Potency is 16.4 µM (active).

Consider `COc1ccc(CCNS(=O)(=O)c2ccc(F)cc2)cc1OC`, for which the Potency result is “inactive”.

Take `COc1ccc(C2Nc3ccc(NC(=O)COC(C)=O)cc3C(=O)N2Cc2ccccc2)cc1COc1ccc(NC(C)=O)cc1` (stereo not drawn): the Potency was 17.8 µM (active).

Turning to `COC(=O)c1scc(C)c1NC(=O)CSc1ccc(Cl)cc1`, the Potency entry was “inactive”.

Consider `CCCCS(=O)(=O)c1oc(-c2cccs2)nc1S(=O)(=O)c1ccccc1`, for which the Potency is 0.82 µM (active).

Take `COc1ccccc1CNC(=O)C1Cc2ccccc2C(=O)O1` (stereo not drawn): the Potency entry is “inactive”.

On to `Cc1c(C(=O)NCCN(C)C)oc2ccc(S(=O)(=O)N3CCCC3)cc12`, for which the Potency entry was “inactive”.

Turning to `COc1cccc(/C=C(/CC(=O)Nc2ccc(N3CCOCC3)cc2)c2nc3ccccc3s2)c1`, the Potency entry was “inactive”.

For the compound `CCc1cccc(NC(=O)CCNS(=O)(=O)c2cccc3nonc23)c1`, the Potency entry was “inactive”.

Consider `CC1CCN(S(=O)(=O)c2ccc(S(=O)(=O)NCc3cccnc3)cc2)CC1`, for which the Potency entry is “inactive”.

With `NS(=O)(=O)c1ccc(CCNC(=O)COC(=O)COc2cccc(C(F)(F)F)c2)cc1`, the Potency result is “inactive”.

Take `COc1ccccc1NC(=O)C1=C(C)Nc2ncnn2C1c1ccc(C)o1` (stereo not drawn): the Potency result is “inactive”.

For `CN1CCN(S(=O)(=O)c2cccc(C(=O)Nc3sccc3C#N)c2)CC1`, the Potency entry is “inactive”.

With `COc1ccc(S(=O)(=O)N2CCCC(C(=O)N3CCN(C)CC3)C2)cc1C` (stereo not drawn), the Potency result was “inactive”.

Regarding `CC(C)c1nnc(NC(=O)COC(=O)/C=C/c2ccc([N+](=O)[O-])cc2)s1`, the Potency result was “inactive”.

`CCCCOc1ccc(C(=O)NN2CCN(C)CC2)cc1`: the Potency result is “inactive”.

Take `COC(=O)C1(C)NC(c2ccc(F)cc2)C2C(=O)N(c3ccccc3)C(=O)C21` (stereo not drawn): the Potency entry is “inactive”.

With `CC(C)C[C@H](CO)Nc1nc(N(C)c2cccc(Cl)c2)c2ncn(C(C)C)c2n1`, the Potency was 16.4 µM (active).

As for `COc1ccc(C(c2nnnn2Cc2cccs2)N2CCN(c3ccccc3)CC2)cc1OC` (stereo not drawn), the Potency result is “inactive”.

On to `Cc1ccc(NC(=O)CSc2nnc3[nH]c(=O)cc(C)n23)cc1Cl`, for which the Potency entry was “inactive”.

As to `O=C1c2ccccc2S(=O)(=O)c2cc(N3CCN(c4ccccn4)CC3)ccc21`, the Potency result is “inactive”.

In the case of `Fc1cccc(Cl)c1COc1ccc(-c2nnco2)cc1`, the Potency result is “inactive”.

`COc1cc(C(=O)N2CCOCC2)cc(OC)c1OC`: the Potency entry is “inactive”.

Regarding `COc1ccc(CNC(=O)C(C)NCc2ccccc2Cl)cc1` (stereo not drawn), the Potency result was “inactive”.

As for `COc1ccc2occ(C(=O)c3ccc(N=C(C)N(C)C)cc3)c2c1`, the Potency was 16.4 µM (active).

As for `O=CNc1cc(-c2ccc(C(=O)N3CCOCC3)cc2)cn2c(-c3ccc(F)cc3)cnc12`, the Potency is 20.6 µM (active).

Take `CCc1nc2ccccc2c(C(=O)NCc2ccc(OC)cc2)c1C`: the Potency entry was “inactive”.

With `CN(C)CCNC(=O)c1[nH]nc2c1CCc1ccccc1-2`, the Potency result was “inactive”.

`COC(=O)c1cn(CC(=O)NCc2cccs2)c2ccccc12`: the Potency result is “inactive”.

On to `Cc1cccnc1NC(=O)CSc1nnc(COc2ccc(C(C)C)cc2)n1C`, for which the Potency entry was “inactive”.

In the case of `Cc1cccc(C)c1-n1c(C)cc(/C=C2\C(=O)NN(c3ccccc3)C2=O)c1C`, the Potency entry is “inactive”.

On to `CC(OC(=O)c1ccccc1N1C(=O)C2C3CCC(C3)C2C1=O)C(=O)c1ccccc1` (stereo not drawn), for which the Potency entry is “inactive”.

For the compound `Cc1nc2cc(NCc3cccs3)ccc2n1C`, the Potency result was “inactive”.

`CC(C)(C)N(Cc1ccccc1)C(=O)c1ccncc1`: the Potency entry was “inactive”.

`CC(=O)N1CCC2(CCCN(Cc3ccc(C#N)cc3)C2)CC1`: the Potency entry was “inactive”.

Regarding `COC(=O)c1ccc(NCc2cc(O)ccc2O)cc1`, the Potency is 4.61 µM (active).

Take `Cc1ccc(C(=O)NC(=S)Nc2ccccc2C)cc1`: the Potency result is “inactive”.

On to `COc1ccc(CN2[C@@H](CC(=O)O)c3cc(F)ccc3S2(=O)=O)cc1`, for which the Potency result is “inactive”.

In the case of `Cc1c(S(=O)(=O)N2CC(C)CC(C)C2)c(=O)n(C)c(=O)n1C` (stereo not drawn), the Potency result was “inactive”.

`CCN(CC)c1ccc(C(=O)N/N=C/c2ccc(N3CCOCC3)cc2)cc1`: the Potency entry is “inactive”.

For the compound `COc1ccc(C)cc1S(=O)(=O)N1CCN(S(=O)(=O)c2cc(C(=O)O)ccc2C)CC1`, the Potency result is “inactive”.

In the case of `CC1CCCCC1NC(=O)CSc1nnc(-c2ccncc2)n1CCCN(C)C` (stereo not drawn), the Potency entry was “inactive”.

In the case of `O=C(Nc1ccc(S(=O)(=O)Nc2nccs2)cc1)c1cc(-c2ccncc2)nc2ccccc12`, the Potency result was “inactive”.

On to `CC(C)CC(NC(=O)C1CCCN1C(=O)[C@@H](C)NC(=O)OCc1ccccc1)C(=O)NCC(N)=O` (stereo partly drawn) (Cbz-[dA][ξP][ξL]G-NH2), for which the Potency result was “inactive”.

Turning to `CC1(C(=O)NCc2ccccc2)CN(S(C)(=O)=O)CC(=O)N1CC(F)(F)F` (stereo not drawn), the Potency entry is “inactive”.

With `O=c1c2ccccc2nc2n1C(CSc1ccc(F)cc1)CN2` (stereo not drawn), the Potency entry was “inactive”.

On to `CCOc1ccccc1-c1cc(C(=O)N2CCOCC2)c2ccccc2n1`, for which the Potency result is “inactive”.

Consider `CC(=O)Oc1ccc(N(C(C)=O)S(=O)(=O)c2ccc3ccccc3c2)cc1Br`, for which the Potency result is “inactive”.

Turning to `COc1ccc(-c2nc3cnccn3c2NC(C)(C)CC(C)(C)C)cc1O`, the Potency was 20.6 µM (active).

Regarding `CCCCn1c(N)c(N(CCOC)C(=O)COc2c(C)cccc2C)c(=O)[nH]c1=O`, the Potency entry was “inactive”.

`S=C(NCCc1ccccc1)N1CCn2cccc2C1c1ccncc1` (stereo not drawn): the Potency is 18.4 µM (active).

For `COc1ccc(NC(=O)CCc2nnc3n(CC(C)C)c(=O)c4ccccc4n23)cc1OC`, the Potency entry was “inactive”.

Turning to `CCCCOc1ccc(N(CC(=O)NC(C)C)C(=O)CCC(=O)Nc2ccccn2)cc1`, the Potency result is “inactive”.

For the compound `CCOc1cc(NC(=O)c2ccccc2C(=O)O)c(OCC)cc1NC(=O)c1ccccc1F`, the Potency result was “inactive”.

Turning to `Nc1nc2cc(Cl)ccc2n1N`, the Potency result is “inactive”.

For the compound `CC(C)(C)S(=O)(=O)N1Cc2cc(CO)cc(CCO)c2[C@H]1CCO`, the Potency entry is “inactive”.

Consider `NCCCNCCCCN(CCCN)/[N+]([O-])=N/O`, for which the Potency was 13.3 µM (active).

As to `CSC1=NC2(C)CCCCC2C12C=CC(=O)C=C2` (stereo not drawn), the Potency result is “inactive”.

As for `CC1CCN(C(=O)Cn2cc(C(=O)c3ccco3)c3ccccc32)CC1`, the Potency result is “inactive”.
